The text below walks through data of the supplement of paper PMC10981050.

Molecules are shown by their SMILES. Where “and” joins values, the source holds several entries; their conditions need not be identical. Identical values can stand only once. Counter-ions that a name gives are not always drawn.

For the assay, the system named is K562. As to the kind of experiment: cell viability relative to vehicle control; higher = less cytotoxic. The settings on record: 10 µM; SRSF2 genotype: SRSF2 P95H/wt. In a few lines:
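CRISPR-edited mutant clones and isogenic wild-type clones from four leukaemia lines were screened against Selleck bioactive, kinase and epigenetic probe libraries, with identity-inconsistent compounds excluded. Each compound was acoustically dispensed at a single 10 µM dose into 384-well plates holding 2000 cells in 50 µL medium per well. After 48 h the supernatant was removed and CellTiter-Glo luminescence was read. Viability was expressed as percent of the on-plate vehicle control and analysed in Genedata Screener.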
As a reminder, the cell viability is a read-out of living cells in per cent, often relative to untreated cells. As for `CCCCCCCCCCCCc1ccc(S(=O)(=O)Nc2nncs2)cc1`, the cell viability was 107% and 104%.

On to `C#C[C@]1(O)CC[C@H]2[C@@H]3CCc4cc(O)ccc4[C@H]3CC[C@@]21C` [Ethinyl Estradiol], for which the cell viability was 71.9% and 69.8%.

Consider `C[C@]12CCC(=O)C=C1[C@@H]1C[C@@H]1[C@H]1[C@@H]3[C@@H]4C[C@@H]4[C@@]4(CCC(=O)O4)[C@@]3(C)CC[C@@H]12` [Drospirenone], for which the cell viability is 83.3% and 90.5%.

Consider `CS(=O)(=O)CCNCc1ccc(-c2ccc3ncnc(Nc4ccc(OCc5cccc(F)c5)c(Cl)c4)c3c2)o1` [Lapatinib], for which the cell viability was 40.9% and 35.3%.

Consider `C[C@H](CC[C@@]1(O)O[C@H]2C[C@H]3[C@@H]4CC=C5C[C@@H](O[C@@H]6O[C@H](CO)[C@@H](O[C@@H]7O[C@@H](C)[C@H](O)[C@@H](O)[C@H]7O)[C@H](O)[C@H]6O[C@@H]6O[C@@H](C)[C@H](O)[C@@H](O)[C@H]6O)CC[C@]5(C)[C@H]4CC[C@]3(C)[C@H]2[C@@H]1C)CO[C@@H]1O[C@H](CO)[C@@H](O)[C@H](O)[C@H]1O` [Protodioscin], for which the cell viability is 0.86% and 0.6%.

As for `CC(=NNC(=S)N1CCC1)c1ccccn1`, the cell viability was 20.3% and 23%.

With `CN(CC(=O)N(Cc1ccc(C2CCCCC2)cc1)c1ccc(C(=O)O)c(O)c1)S(=O)(=O)c1c(F)c(F)c(F)c(F)c1F`, the cell viability is 38% and 23.1%.

For the molecule `CNS(=O)(=O)Nc1nccc(Cc2c(C)c3ccc(Oc4ncccn4)cc3oc2=O)c1F`, the cell viability was 59.5% and 66.4%.

For `CC(C)n1c([C@H](C)Nc2ncnc(N)c2C#N)cc2cccc(-c3ccc(=O)n(C)c3)c2c1=O`, the cell viability is 71.2% and 78.7%.

For `CCCN(CCC)C(=O)C1=Cc2ccc(-c3ccc(C(=O)N4CCCC4)cc3)cc2N=C(N)C1` [Motolimod (VTX-2337)], the cell viability was 34.5% and 40.5%.

Regarding `O=C(O)[C@H]1O[C@@H](Oc2cc3oc(-c4ccc(O)cc4)cc(=O)c3c(O)c2O)[C@H](O)[C@@H](O)[C@@H]1O` [Scutellarin], the cell viability was 103% and 99.4%.

For `CS(=O)(=O)c1ccc(-c2nnc(/C=C/c3nnc(-c4ccc(C#N)cc4)o3)n2-c2ccccc2Cl)nc1`, the cell viability is 105% and 94.2%.

For the molecule `CC(C)=CCCC(C)=CCCC(C)=CCCC(C)=CCC1=C(C)C(=O)c2ccccc2C1=O` [Vitamin K2], the cell viability was 93.6% and 95.4%.

For the molecule `OCC(CO)N[C@H]1C[C@](O)(CO)[C@@H](O)[C@H](O)[C@H]1O` [Voglibose], the cell viability was 96.2% and 91.4%.

For the molecule `C[C@]12CC[C@@H]3c4ccc(OC(=O)c5ccccc5)cc4CC[C@H]3[C@@H]1CC[C@@H]2O` [Estradiol Benzoate], the cell viability was 62.1% and 62.4%.

As for `CC(C)(Sc1ccncc1-c1ccc(C#N)c2ccccc12)C(=O)O` [Verinurad (RDEA3170)], the cell viability is 102% and 101%.

With `N#Cc1c(Oc2ccc(F)c(NC(=O)Cc3cccc(C(F)(F)F)c3)c2)ccc2nc(NC(=O)C3CC3)sc12`, the cell viability is 12.9% and 18.9%.

Regarding `O=C(CSc1nc2c(c(=O)n1-c1ccccc1)SCC2)Nc1ccc(-c2ccccc2)cn1`, the cell viability was 88.8% and 93.3%.

With `C=C(C)C1CC=C(C)CC1` (single isomer, unassigned; (+)) [(+)-Dipentene], the cell viability is 114% and 103%.

Take `NC(=O)Nc1cc(-c2cccc(F)c2)sc1C(=O)N[C@H]1CCCNC1`: the cell viability was 3.91% and 4.76%.

Turning to `Cc1[nH]c(=O)c(C#N)cc1-c1ccncc1` [Milrinone (Primacor)], the cell viability was 102% and 97.3%.

As for `NCCCC[C@@H]1NC(=O)[C@@H](Cc2ccc(O)cc2)NC(=O)[C@H](CC(=O)O)NC(=O)CNC(=O)[C@H](CCCN=C(N)N)NC1=O` [Cyclo(RGDyK)], the cell viability is 93.8% and 88.5%.

As for `CCN(Cc1ccncc1)C(=O)C(CO)c1ccccc1` (stereo unspecified) [Tropicamide], the cell viability is 102% and 103%.

Take `O=c1c2cc(O)c(O)cc2oc2cc(O)c([C@@H]3O[C@H](CO)[C@@H](O)[C@H](O)[C@H]3O)c(O)c12` [Mangiferin]: the cell viability is 106% and 96.7%.

Regarding `C=CC[S+]([O-])C[C@H](N)C(=O)O` (stereo partly specified) [Alliin], the cell viability is 105%.

On to `CCN1CCN(Cc2ccc(C(=O)Nc3ccc(C)c(Oc4ccc5c(c4)CC(=O)N5)c3)cc2C(F)(F)F)CC1`, for which the cell viability is 4.41% and 19.5%.

Take `Cc1cc(C)c(-c2csc(NC(=O)c3ccccc3)n2)c(C)c1`: the cell viability was 58.4% and 51.8%.

Take `COc1ccccc1OCC(O)CN1CCN(CC(=O)Nc2c(C)cccc2C)CC1` (stereo unspecified) [Ranolazine dihydrochloride]: the cell viability was 92.7% and 97.6%.

Regarding `COc1cc2c(=O)c(-c3ccc(O)cc3)coc2cc1O[C@@H]1O[C@H](CO)[C@@H](O)[C@H](O)[C@H]1O` [Glycitin], the cell viability was 98% and 97.4%.

In the case of `C#C[C@]1(O)CC[C@H]2[C@@H]3CCc4cc(OC5CCCC5)ccc4[C@H]3CC[C@@]21C` [Quinestrol], the cell viability is 78.4% and 83.7%.

Regarding `CC(C)(Cc1ccc2ccccc2c1)NC[C@@H](O)COc1cccc(Cl)c1C#N`, the cell viability is 10.7% and 3.37%.
